# Assay results: the supplement of paper PMC11865577
# Counter-ions that a name gives are not always drawn.
# Legend:
# Test in all cases: normalised indicator fluorescence (fraction of RNA + indicator signal without compound); higher = less displacement of indicator (weaker competition)
# Details in all cases: compound concentration: 5 uM, 30 min
# [1] = tested on: hsa-mir-191 loop
# Method in brief: (§1)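 Displacement screen in 96-well plates: TO-PRO-1 or TO-PRO-3 indicator with RNA in 20 mM phosphate pH 7.0, 20 mM NaCl, 80 mM KCl. Each compound was added as 0.25 μL of 1 mM DMSO stock (about 5 uM final), and fluorescence was read after 30 min on an Infinite 200 PRO (excitation 485 or 620 nm). Values are indicator fluorescence after subtracting the buffer-plus-indicator blank, divided by the no-compound RNA-plus-indicator signal. Each is the mean of two independent experiments.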
# [2] = tested on: hsa-mir-21 loop
# Method in brief: as §1
# [3] = tested on: hsa-mir-221 loop
# Method in brief: as §1
# [4] = tested on: hsa-mir-374a loop
# Method in brief: as §1
# [5] = tested on: hsa-mir-6850 loop
# Method in brief: as §1
# [6] = indicator: TO-PRO-1 0.1 uM, RNA concentration: 0.1 uM
# [7] = indicator: TO-PRO-3 0.5 uM, RNA concentration: 0.5 uM
Structure (SMILES),"normalised indicator fluorescence [1, 6]","normalised indicator fluorescence [1, 7]","normalised indicator fluorescence [2, 6]","normalised indicator fluorescence [2, 7]","normalised indicator fluorescence [3, 6]","normalised indicator fluorescence [3, 7]","normalised indicator fluorescence [4, 7]","normalised indicator fluorescence [5, 6]","normalised indicator fluorescence [5, 7]","normalised indicator fluorescence [4, 6]"
N#Cc1c(NC(=O)c2cccc3ccccc23)sc2c1CCCC2,1.04,0.988,1.02,1.01,0.919,1.02,0.983,1.08,1.02,–
NC(=O)N/N=C/c1ccc([N+](=O)[O-])o1 [Furacilin],1.06,1.02,0.909,1.06,1.14,1.03,1.16,0.927,1.04,1.15
O=c1c(O)c(-c2ccccc2)oc2cc(O)cc(O)c12 [Galangin],1.05,1.08,1,1.04,1.03,1.22,1.3,0.971,1.07,1.11
Cc1oncc1C(=O)Nc1ccc(C(F)(F)F)cc1 [Leflunomide],0.986,0.97,0.91,1.03,1,1.11,1.36,0.838,1.01,1.11
O=C1c2c(O)cc(O)cc2OC(c2ccc(O)c(O)c2)C1O (stereo not drawn) [Taxifolin],0.994,1.06,0.976,1.05,1.05,1.11,1.15,0.944,1.08,1.13
CC(=O)Oc1c(C)c(C)c2c(c1C)CCC(C)(CCC[C@H](C)CCC[C@H](C)CCCC(C)C)O2 (stereo partly drawn) [Vitamin E Acetate],1.01,1.05,0.923,1.04,1.1,1.05,1.02,0.957,1.02,1.01
CCNC(=O)c1noc(-c2cc(Cl)c(O)cc2O)c1-c1ccc(OC)cc1,1.05,1.04,1.06,1.06,1.06,0.964,1.17,1.03,1.05,1.1
O=C1CCc2ccccc2C1 [Beta-Tetralone],1.04,1.06,1.05,1.04,1.04,1.06,1.02,0.996,1.08,1.07
Cc1c(F)cc(C(=O)NC2CC2)cc1-c1ccc(C(=O)NCC(C)(C)C)cn1 [Losmapimod],0.997,1.02,0.887,1.04,1.07,1.08,1.13,0.95,1.06,1.06
Oc1cc(O)c2c(c1)O[C@H](c1ccc(O)c(O)c1)[C@@H](O)C2 [(+)-Catechin Hydrate],0.971,1.07,0.941,1.02,1.02,1.13,1.22,0.975,1.09,1.15
NC(=O)c1ccccc1Nc1ccnc(Nc2cccc(O)c2)n1,0.949,1.02,0.974,1.02,0.967,0.979,1.2,0.993,1.04,1.12
COc1ccc([C@@H]2OC[C@H]3[C@@H]2CO[C@@H]3c2ccc(O[C@@H]3O[C@H](CO)[C@@H](O)[C@H](O)[C@H]3O)c(OC)c2)cc1OC [Forsythin],1.06,1.04,0.926,0.988,0.939,1.04,1.09,0.927,1.07,1.09
O=c1cc(-c2ccccc2)oc2cc(O)c(O)c(O)c12 [Baicalein],0.599,0.956,0.653,0.944,0.767,0.926,0.91,0.918,1.05,0.88
N=C(NCCCCCCNC(=N)NC(=N)Nc1ccc(Cl)cc1)NC(=N)Nc1ccc(Cl)cc1 [Chlorhexidine],0.988,1.04,1.05,1,0.96,0.994,1.05,0.83,1.07,1.05
CO[C@@H]1[C@H](N(C)C(=O)c2ccccc2)C[C@H]2O[C@]1(C)n1c3ccccc3c3c4c(c5c6ccccc6n2c5c31)C(=O)NC4 [Midostaurin],1.16,1.04,1.09,1.06,1.18,0.972,1.43,1.02,1.02,–
O=c1ccc2ccc(O)cc2o1 [7-Hydroxycoumarin],1.06,1.06,1.05,0.997,1.11,1.01,1.15,0.986,1.05,1.07

Structure (SMILES),"normalised indicator fluorescence [1, 6]","normalised indicator fluorescence [1, 7]","normalised indicator fluorescence [2, 6]","normalised indicator fluorescence [2, 7]","normalised indicator fluorescence [3, 6]","normalised indicator fluorescence [3, 7]","normalised indicator fluorescence [4, 7]","normalised indicator fluorescence [5, 6]","normalised indicator fluorescence [5, 7]","normalised indicator fluorescence [4, 6]"
CN(NC(=O)CC(=O)NN(C)C(=S)c1ccccc1)C(=S)c1ccccc1 [Elesclomol],1.05,1.03,1.06,1.03,1.04,0.964,1.18,1.02,1.02,1.09
Cn1cc(C2=C(c3cn(CCCSC(=N)N)c4ccccc34)C(=O)NC2=O)c2ccccc21 [Ro 31-8220 Mesylate],1.38,0.894,–,0.929,–,0.947,1.02,1.08,0.859,–
CC(C)c1cc(C(C)C)c(CC(=O)NS(=O)(=O)Oc2c(C(C)C)cccc2C(C)C)c(C(C)C)c1 [Avasimibe],1.05,1.12,0.952,1.08,1.05,1.03,–,0.985,0.948,1.08
COc1nc(-c2ccc3c(c2)OCO3)n(-c2ccc(NC(=O)CSc3ccccc3)cc2)n1 [SecinH3],1.09,1.02,0.961,1.2,1.02,1.1,1.12,1,0.992,1.01
CC(C)=CCC[C@](C)(O[C@@H]1O[C@H](CO)[C@@H](O)[C@H](O)[C@H]1O)[C@H]1CC[C@]2(C)[C@@H]1[C@H](O)C[C@@H]1[C@@]3(C)CC[C@H](O)C(C)(C)[C@@H]3[C@@H](O[C@@H]3O[C@H](CO)[C@@H](O)[C@H](O)[C@H]3O[C@@H]3OC[C@@H](O)[C@H](O)[C@H]3O)C[C@]12C [Notoginsenoside R1],1.04,1.01,1,0.991,1.15,0.995,1.09,0.982,1.01,1.21
CN1CCN(c2nc(C3=C(c4c[nH]c5ccccc45)C(=O)NC3=O)c3ccccc3n2)CC1 [Sotrastaurin],0.995,1.01,1.13,1.04,1.03,0.999,1.3,0.954,0.996,1.19
O=c1cc(-c2ccc(O)c(-c3c(O)cc(O)c4c(=O)cc(-c5ccc(O)cc5)oc34)c2)oc2cc(O)cc(O)c12 [Amentoflavone],0.994,1.42,1.16,1.23,1.19,1.17,–,1.07,1.03,1.29
CCNC(=O)c1[nH]nc(-c2cc(Cl)c(O)cc2O)c1-c1ccc(OC)cc1,1.01,1.05,1.05,1.06,1.02,0.975,1.11,0.952,1.05,1.11
O=C(O)/C=C/c1ccc(Cn2ccnc2)cc1 [Ozagrel],0.962,1.05,0.996,1.03,1.07,1.05,1.19,0.929,1.03,1.12
C[C@H]1[C@H](C)CC[C@]2(C(=O)O[C@@H]3O[C@H](CO[C@@H]4O[C@H](CO)[C@@H](O[C@@H]5O[C@H](C)[C@H](O)[C@@H](O)[C@H]5O)[C@H](O)[C@H]4O)[C@@H](O)[C@H](O)[C@H]3O)CC[C@]3(C)C(=CC[C@@H]4[C@@]5(C)C[C@@H](O)[C@H](O)[C@@](C)(CO)[C@@H]5CC[C@]43C)[C@H]12 [Asiaticoside],1.02,1.03,0.968,0.996,0.992,1.03,1.16,1.03,1.11,1.09
CC(=O)O[C@H]1C[C@@]2(C)[C@@H](C[C@@H](O)[C@H]3[C@@]4(C)CC[C@@H](O)[C@@H](C)[C@@H]4CC[C@@]32C)/C1=C(\CCC=C(C)C)C(=O)O [Fusidine],0.992,1.01,0.976,1.08,1.04,1.02,1.21,1.06,1.06,1.15
C1CCN2C[C@@H]3C[C@@H](CN4CCCC[C@@H]34)[C@H]2C1 [(-)-Sparteine sulfate pentahydrate],0.913,1.02,0.863,1.2,1.09,1.06,1.14,0.921,1.05,1.14
CNc1ccc([N+](=O)[O-])c(Nc2ccc3[nH]ncc3c2)n1,0.903,0.996,0.899,1.02,0.959,1.15,1.35,0.93,0.929,1.1
O=c1ccc2ccc(O)c(O)c2o1 [Daphnetin],1.01,0.873,1.09,0.941,0.91,0.965,1.03,1.19,0.881,1.09
CC(=O)c1ccc(S(=O)(=O)NC(=O)NC2CCCCC2)cc1 [Acetohexamide],0.972,1.04,0.846,1.09,1.08,1.05,1.21,0.908,1.08,1.18
